Screening data from PubChem.
Hits are enriched below; roughly 3.5% of the tested compounds scored in any of these assays.
Rv3671c inh – Rv3671c (M. tuberculosis) protease inhibition; P9WHR9; inhibition, % at 5.96 µM; 320,000 tested, 0.048% active; in the data active = inhibition above about 38%;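 also: extracellular domain of Rv3671c used as enzyme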
GDH-TPI counter-1 – counter-screen for M. tuberculosis FBA inhibitors: GDH-TPI coupled enzymes; 360,000 tested, 1.2% active; GDH-TPI coupled enzyme counterscreen, NADH absorbance; inhibition, % at 4.8 µM; in the data active = inhibition above about 30%
Mtb FBA inh – inhibits M. tuberculosis FBA enzyme. AID 588726. purified M. tuberculosis FBA, fluorescence read-out. inhibition, % at 1 µM. P9WQA3. 360,000 tested, 2.3% active
UGM FP inh – blocks M. tuberculosis UGM enzyme; AID 504406; 320,000 tested, 0.06% active; inhibition, % at 10 µM; purified UGM, fluorescence polarization probe displacement; in the data active = inhibition above about 10%, passing the limit was not always enough
Target sequence (P9WIQ1 whole entry, looked up): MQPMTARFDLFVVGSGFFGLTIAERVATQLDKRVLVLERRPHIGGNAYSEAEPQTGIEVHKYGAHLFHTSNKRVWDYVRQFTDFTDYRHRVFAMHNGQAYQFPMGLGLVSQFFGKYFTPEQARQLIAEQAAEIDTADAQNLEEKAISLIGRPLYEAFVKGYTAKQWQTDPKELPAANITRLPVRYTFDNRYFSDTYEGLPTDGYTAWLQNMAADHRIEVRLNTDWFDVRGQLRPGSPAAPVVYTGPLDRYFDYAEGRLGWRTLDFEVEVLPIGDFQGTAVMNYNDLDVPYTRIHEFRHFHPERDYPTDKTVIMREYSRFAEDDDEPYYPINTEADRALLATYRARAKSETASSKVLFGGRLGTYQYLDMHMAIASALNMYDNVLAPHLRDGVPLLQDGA
Mtb FBA inh conf – Mtb FBA inhibition, confirmed; shares compounds with Mtb FBA inh; purified M. tuberculosis FBA, fluorescence read-out; inhibition, % at 1 µM; 5,600 tested, 78% active
GDH-TPI counter-2 – GDH-TPI inhibition counter-screen for FBA inhibitors; shares compounds with Mtb FBA inh; GDH-TPI coupled enzyme counterscreen, fluorescence; inhibition, % at 1 µM; 5,600 tested, 81% active; AID 652141; in the data active = inhibition above about 10%
GDH-TPI dose – GDH-TPI dose response counter-screen for Mtb FBA. GDH-TPI coupled enzyme assay, fluorescence, artifact counterscreen. AID 652145. IC50, µM. shares compounds with Mtb FBA inh. 170 tested, 79% active; call rule not given here
Large screens that a line does not name were inactive (follow-up assays come after a bar, where shown). Rule as the data show it, unless noted: active = inhibition above about 27%; inactive = the rest.

Cc1cc(OC(C)C(=O)NCC(O)c2ccccc2)c2c3c(c(=O)oc2c1)CCC3 (configuration not stated)	Mtb FBA inh 77.0 | Mtb FBA inh conf 32.2 | GDH-TPI counter-2 34.9
CCCNC(=O)C1(C)CCN(CCOc2ccc(Cl)cc2)C1 (configuration not stated)	none (no result: Rv3671c inh, UGM FP inh)
COc1ccc(-c2cc(-c3ccc(Cl)cc3)c(C#N)c(SCC(=O)O)n2)cc1	Mtb FBA inh 47 | Mtb FBA inh conf 53 | GDH-TPI counter-2 37
Cc1cc(=O)[nH]c2nc3ccccc3n12	Mtb FBA inh 47.3 (no result: Rv3671c inh, UGM FP inh) | Mtb FBA inh conf 75.6 | GDH-TPI counter-2 59.7
Clc1ccc2nc(-c3ccc4c(c3)OCO4)cn2c1	Mtb FBA inh 45.2 | Mtb FBA inh conf active | GDH-TPI counter-2 active
CCc1ccccc1NC(=O)NNC(=O)c1ccc2ccccc2c1O	none
CCc1ccc(-c2nc(SCC(=O)c3c(N)n(C)c(=O)n(C)c3=O)n[nH]2)cc1	Mtb FBA inh 29 | Mtb FBA inh conf 69 | GDH-TPI counter-2 56
COc1ccc(-c2cc(-c3ccccc3)c(C#N)c(SCC(=O)O)n2)cc1	Mtb FBA inh 47 | Mtb FBA inh conf inactive | GDH-TPI counter-2 inactive | GDH-TPI dose 2.5
CCn1c(=O)c([N+](=O)[O-])c(N2CCN(Cc3ccc4c(c3)OCO4)CC2)c2ccccc21	none
COc1ccc(-c2cc(NC=O)c3ncc(-c4cnn(C)c4)n3c2)cc1	none (no result: Rv3671c inh, UGM FP inh)
COC(=O)C1=CN(Cc2cccs2)C=C(C(=O)OC)C1c1ccc(OC)cc1OC	Mtb FBA inh 85.2 | Mtb FBA inh conf 89.5 | GDH-TPI counter-2 93.1
O=C1c2ccc([N+](=O)[O-])cc2C(=O)N1Cc1cccnc1	none
CCC(=O)Nc1ccc2c(c1)nc1n2CCN(CCOC)C1	Mtb FBA inh 33 | Mtb FBA inh conf inactive | GDH-TPI counter-2 inactive
CCc1cc2c(COC(=O)c3c(C)noc3C)cc(=O)oc2cc1O	GDH-TPI counter-1 32.5, Mtb FBA inh 33.4 | Mtb FBA inh conf 85.3 | GDH-TPI counter-2 61.7
O=c1c2[nH]c3ccc(Br)cc3c2ncn1Cc1ccncc1	none (no result: GDH-TPI counter-1, Mtb FBA inh)
N#Cc1c(Cl)nc(Cl)c2c1CCN(Cc1ccccc1)C2	Mtb FBA inh 93 | Mtb FBA inh conf active | GDH-TPI counter-2 active
CC(C)CC(=O)Nc1cccc(-c2nc3ncccc3o2)c1	Mtb FBA inh 31.6 | Mtb FBA inh conf inactive | GDH-TPI counter-2 inactive
O=C(NCC1CCCO1)c1onc(CSc2ccc(F)c(F)c2)c1C(=O)O (configuration not stated)	Mtb FBA inh 45 | Mtb FBA inh conf 92 | GDH-TPI counter-2 61
COc1ccccc1-c1cc2c(c3c1ccn3C)C1CCC2O1 (configuration not stated)	Mtb FBA inh 72.8 (no result: Rv3671c inh, GDH-TPI counter-1, UGM FP inh) | Mtb FBA inh conf 127.4 | GDH-TPI counter-2 104.3
C[C@H]1C(c2ccc(F)cc2)=NN(c2ccccc2)[C@@H]1CO	none (no result: Rv3671c inh, UGM FP inh)
COC(=O)C1=C(N)Oc2cc(C)n(CC3CCCO3)c(=O)c2C1c1ccccc1 (configuration not stated)	none
CCCN(CCC)Cc1cc(=O)oc2cc(OC)ccc12	Mtb FBA inh 51 (no result: Rv3671c inh, GDH-TPI counter-1, UGM FP inh) | Mtb FBA inh conf inactive | GDH-TPI counter-2 inactive
COc1ccc(OC)c(/C=C/C(=O)N(C)CC(=O)Nc2cc(C)ccc2C)c1	Mtb FBA inh 29 | Mtb FBA inh conf 34 | GDH-TPI counter-2 29
Cc1ccc(-c2nc3ccccc3n2C)o1	none
CC1Oc2ccccc2N(CC(=O)N2CCCCCC2)C1=O (configuration not stated)	none
CN(C)C1=NCC(CSC(=N)N)S1 (configuration not stated)	Mtb FBA inh 68.2 | Mtb FBA inh conf 200.0 | GDH-TPI counter-2 174.9
COc1cc2c(cc1O)CC1c3c(cc(O)c(OC)c3-2)CCN1C (configuration not stated)	Mtb FBA inh 27 | Mtb FBA inh conf 101 | GDH-TPI counter-2 95
Cc1ccc(C2=NN(CC(=O)O)C(=O)CC2)cc1	none
COC(=O)c1ccc(NC(=O)c2ccc3c(c2)NC(=O)C2CCCN32)cc1 (configuration not stated)	none (no result: GDH-TPI counter-1, Mtb FBA inh)
CN(C)/C=C1\C(=O)N(C)N=C1C(F)(F)F	none
O=C(NNC(=O)c1cc2ccccc2cc1O)Nc1ccc(Br)cc1	Mtb FBA inh 28 | Mtb FBA inh conf 106 | GDH-TPI counter-2 91
N#Cc1c(-c2ccccc2)cc(-c2ccc3c(c2)OCO3)[nH]c1=O	none
c1cc(-c2ccc(N3CCOCC3)cc2)n2cnnc2c1	Mtb FBA inh 92 (no result: Rv3671c inh, UGM FP inh) | Mtb FBA inh conf 174 | GDH-TPI counter-2 151
CCSc1nc2c(c(=O)[nH]1)C(c1ccc(C)cc1)C1=C(CCCC1=O)N2 (configuration not stated)	Mtb FBA inh 29 | Mtb FBA inh conf 148 | GDH-TPI counter-2 126
CN1C(=O)c2ccc(N(C)C)cc2C1=O	none
CN(C)c1ccc(C(=O)C(=O)c2ccccc2)cc1	none
COC(=O)[C@]1(Cc2ccccc2)N[C@H](CN(C)S(=O)(=O)c2ccc(-c3ccccc3)cc2)[C@@H]2C(=O)N(C)C(=O)[C@@H]21	none
COc1ccc(C2C(C#N)=C(N)OC3=C2C(=O)CC(C)(C)C3)cc1Cn1nc(C)c([N+](=O)[O-])c1C (configuration not stated)	Mtb FBA inh 39 | Mtb FBA inh conf 54 | GDH-TPI counter-2 47
Nc1c(C(=O)OCC2CCCO2)c2nc3ccccc3nc2n1C1CCCC1 (configuration not stated)	Mtb FBA inh 49 | Mtb FBA inh conf 82 | GDH-TPI counter-2 58
c1coc(-c2ccnc3ncnn23)c1	Mtb FBA inh 92.6 | Mtb FBA inh conf 93.6 | GDH-TPI counter-2 74.5
CCC1NC(=O)c2cccnc2-n2c1nc1ccc(OC)cc1c2=O (configuration not stated)	none (no result: Rv3671c inh, UGM FP inh)
Cc1ccc(S(=O)(=O)c2cc3ccccc3nc2N)cc1	Mtb FBA inh 36 | Mtb FBA inh conf active | GDH-TPI counter-2 193
COc1cccc(C(=O)NCCS(=O)(=O)N2CCN(C(=O)c3ccco3)CC2)c1	none
CC(=O)Nc1ccc(S(=O)(=O)NC2CC(=O)N(c3ccc(C)cc3)C2)cc1 (configuration not stated)	none
Cc1cccc(NC(=O)CSc2nncn2N)c1C	none (no result: Rv3671c inh, UGM FP inh)
Cc1nonc1NC(=O)CSc1nnc(-c2ccoc2C)n1-c1cccc(Cl)c1	none
Cn1c(=O)c2c(C(=O)O)cc(-c3ccccc3)nc2n(Cc2ccccc2)c1=O	none
